# Tgondii IFNg: T. gondii growth inhibition under IFN-gamma; Toxoplasma gondii growth in IFN-gamma-treated host cells; stronger effect = lower value; activity change, negative = inhibition, % (no concentration beside the values); 3.8% of 69,000 active; AID 1259416; in the data active = activity change below about -70%, passing the limit was not always enough;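 also: host cells are HeLa cells infected with Toxoplasma gondii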
# * hit, by the source's call; i = inactive; ! = a repeat was not active. Many of the other results were omitted from the sample, so hits are more common in it than they were.
SMILES,Tgondii IFNg
Cn1nc(CN2CCCCC2)c2c1CN(C(=O)c1ccc(C#N)cc1)C2,-2
CC(C(=O)N1CCOCC1)N1CCC(N2CCCCC2)CC1 (configuration not stated),-26
Clc1ccc(CCNc2cc(-c3ccncc3)nc(C3CCNCC3)n2)cc1,-57
O[C@@H]1CN(c2ncccn2)CC[C@H]1N1CCN(CCc2ccccc2)CC1,-15
O=C(NC(c1nccs1)C1CCCN(Cc2cccc(F)c2)C1)c1ccccc1 (configuration not stated),20
CC(C)(Cc1ccc2ccccc2c1)NC[C@@H](O)COc1cccc(Cl)c1C#N,-72*
C#CCN(Cc1ccc(C)cc1)C(=O)CC(=O)Nc1ccc(C)cc1,1
O=C(NCc1sccc1COc1ccc(Cl)cc1)Nc1cccc(C(F)(F)F)c1,-55
CC(C)CN1CCS(=O)(=O)[C@H]2CCN(C(=O)C3CC3)CC[C@@H]21,-1
Cc1cccc(N2CCN(S(=O)(=O)c3ccc4[nH]c(=O)ccc4c3)CC2C)c1 (configuration not stated),36
Cc1cc(C)cc(S(=O)(=O)N2CCc3nc(-c4ccccc4)sc3C2)c1,-17
COc1ccc(NC(=O)c2ccc(-c3ccc(-c4noc(C)n4)cc3C)cc2)cc1OCCN(C)C,-77*!
CN(C/C=C/c1ccco1)Cc1nc2ccc(F)cc2[nH]1,2
Cc1ccc(NC(=O)N2CCCC3(CCCC(=O)N3C)C2)cc1 (configuration not stated),i
O=C(c1cnc[nH]1)N1CCC2(CC(Oc3cccnc3)CO2)C1 (configuration not stated),2
CCCc1cc(C(=O)N2CCCC(c3[nH]ncc3-c3ccccc3)C2)ccn1 (configuration not stated),-3
CCc1ccc(Nc2nc(C(=O)NCc3cccc(OC)c3)nc3ccccc23)cc1,-72*
Cc1nc(N(C)C)ncc1C(=O)NC(C)c1cc2cc(Cl)ccc2o1 (configuration not stated),13
CC(C)CN1C(=O)N(C2Cc3ccccc3C2)C(=O)C12CCN(Cc1cnn(-c3ccccc3)c1)CC2,-10
CO[C@@H]1CN(C)C(=O)c2cc(NC(=O)c3nc4ccccc4s3)ccc2OC[C@@H](C)NC[C@H]1C,-66
CCOC(=O)c1noc2ncn(Cc3nc(-c4ccccc4Cl)oc3C)c(=O)c12,-4
COc1ccc(C(=O)O/N=C2\CCSc3ccc(F)cc32)cc1,80
CSc1nnc(-c2ccc(S(=O)(=O)Oc3cccc(C(F)(F)F)c3)s2)n1C,4
CC(C)CN1C(=O)CCc2cc(NS(=O)(=O)c3ccc(Cl)cc3)ccc21,-80*
COc1ccc(C)cc1S(=O)(=O)NCCc1sc(-c2ccc(Cl)cc2)nc1C,89
SMILES,Tgondii IFNg
CCC1=C[C@@H]2CN(C1)Cc1c([nH]c3ccccc13)[C@@](C(=O)OC)(c1cc3c(cc1OC)N(C)[C@H]1[C@@](O)(C(=O)OC)[C@H](OC(C)=O)[C@]4(CC)C=CCN5CC[C@]31[C@@H]54)C2,-74*
COCCCN1CCCC12CCN(C(=O)C1CCCC1)CC2,3
Cc1nc(-c2ccccc2)sc1CCNC(=O)c1ccc(Cl)cc1,i
CN(CCc1ccccc1)c1nc(CCN)nc2ccccc12,-28
C=C[C@H]1CN2CC[C@H]1C[C@H]2[C@H](O)c1ccnc2ccc(OC)cc12,-85*
C=CCn1c(=S)sc2c(N3CCN(c4ccccc4)CC3)ncnc21,-20
Cc1ccc(NC(=O)CSc2nnc(-c3ccncc3)n2-c2ccccc2)cc1,-59
Cc1cc(C)nc(SCc2n[nH]c(=S)o2)n1,53
CCOCC1CN(Cc2ccsc2)Cc2nn(C)cc21 (configuration not stated),149
COC(=O)c1cccnc1N1CC[C@@H](c2ccc3ccccc3c2)[C@H](O)C1,0
CSc1nnc(C2CCCN2C(=O)c2cc(C(F)(F)F)nn2C)n1C (configuration not stated),-5
CCN(CC)c1ncnc2c1cnn2CC(=O)NCc1ccc(C)cc1,-86*
COc1ccc2c3c(n(C)c2c1)[C@@H](CO)N(C(=O)Nc1ccc(F)cc1)CC31CN(C(=O)CN2CCOCC2)C1,422
Cc1cccc(C(=O)N2CCc3c([nH]c4ccccc34)C2c2ccc(Cl)cc2)c1 (configuration not stated),-104*
CCN(CC)c1ccc(NC(=S)NC(=O)c2ccc(OC)cc2)cc1,-10
CCC(=O)Nc1ccc2c(c1)OC[C@H](C)N(Cc1ccccc1)C[C@@H](C)[C@@H](OC)CN(C)C2=O,211
Cc1cccc(NC(=O)CN(Cc2ccco2)C(=O)c2ccc(Cl)cc2)c1,-25
CCOc1ccccc1CNC(=O)c1nc(N2CCOCC2)c2ccccc2n1,-66
C=Cc1cccc(CN(C)CCC(=O)NC)c1,85
Cc1nc(CCNC(=O)[C@H]2CCCN2C(=O)c2ccc(F)cc2)cs1,-8
Cc1cc(C)n2nc(C(=O)N3CCCC(O)(CO)C3)cc2n1 (configuration not stated),-3
N#CCCN(Cc1cccs1)S(=O)(=O)c1ccc2c(c1)CCO2,-91*
O=C(c1nc(-c2cccc(F)c2)n2c1CCCCC2)N1CCCCCC1,-87*
C[C@@H]1CN([C@@H](C)CO)C(=O)c2c(c3ccccc3n2C)-c2ccccc2CO[C@H]1CN(C)Cc1cccc(C(F)(F)F)c1,-66
O=C1Nc2ccc(Cl)cc2/C1=c1/sc2n(c1=O)CN(c1ccc3c(c1)OCO3)CN=2,-17
SMILES,Tgondii IFNg
CN(C)C[C@@]12COC[C@H]1CN(C(=O)c1ccc3ncccc3c1)C2,-22
CC(C)N(CCCNC(=O)Nc1ccc(C(C)(C)C)cc1)C[C@H]1O[C@@H](n2cc(Br)c3c(N)ncnc32)[C@H](O)[C@@H]1O,-50
CCCCc1nnc(NC(=O)C2CC(=O)N(CCc3c[nH]c4ccc(OC)cc34)C2)s1 (configuration not stated),68
Cc1cc(NC(=O)c2cccc(CN3CCC(C(N)=O)CC3)c2)ccc1F,-11
CCc1ccccc1NC(=O)Cn1ncc2c(N3CCN(c4ccccn4)CC3)ncnc21,-56
COc1ccc(C)cc1NC(=O)N1CCc2nc(-c3ccc(C)cc3)sc2C1,-13
CCN1CCCC1CNC(=O)C1CCN(Cc2cc3ccccc3n2Cc2ccccc2Cl)CC1 (configuration not stated),-45
O=C(Cn1c(=O)cc(C(=O)N2CCc3ccccc3C2)c2ccccc21)Nc1ccccc1Cl,14
C/C=C/c1ccc([C@@H]2[C@@H](CO)N(Cc3nccs3)C23CN(CC2CCCC2)C3)cc1,21
CCN1c2cc(C)ccc2-n2cccc2C12CCN(C(=O)Nc1ccc(F)cc1)CC2,-96*
CC(C)NC1CCc2c(ccc(=O)n2CCn2cccn2)C1 (configuration not stated),3
Cc1nc(-c2cc(S(=O)(=O)N3CCCCC3C)c(C)s2)sc1C (configuration not stated),-11
CCc1cc(-c2ccc3c(c2)OCCO3)ccc1NC(C)=O,136
COc1ccc(-c2ccccc2-c2nnc(C)o2)cn1,5
CC(C)C(=O)c1ccc2nnc(C3CCN(Cc4ccccc4)C3)n2c1 (configuration not stated),-4
Cc1ccsc1CN(C)C(=O)c1cc(Cn2ccnc2C(C)C)[nH]n1,-1
Cc1cnn(Cc2nc(-c3ccc(NC(=O)c4cc(F)ccc4Cl)cc3)oc2C)c1,-89*
COc1cc(OC)c(CN(C)C(C)c2nc(C)sc2C)c(OC)c1 (configuration not stated),0
CCN1CCC2(CC1)OC(=O)C(C)=C2C(=O)NCCCN1CCCC1=O,250
Fc1cnc(N2CC[C@@H]3[C@H]2CCN3c2nncs2)nc1,15
COc1ccc(C(=O)N2CCc3c([nH]c4ccccc34)C2c2ccc(F)cc2)cc1 (configuration not stated),-130*
COc1cccc(-c2nc3c(s2)CN(S(=O)(=O)c2ccc(F)c(Cl)c2)CC3)c1,-37
CCc1noc(CC)c1C(=O)Nc1nc(-c2ccc(OC)c(OC)c2)cs1,-82*
Cc1nn(Cc2nc(-c3ccc(NC(=O)c4ccccc4)cc3)oc2C)c(C)c1C,-93*
CC(Cn1cccn1)C(=O)NCc1cccnc1N1CCN(C)CC1 (configuration not stated),4

# Screening data from PubChem BioAssay.
